Screens deposited in PubChem BioAssay by several laboratories.
MRP1 act: H69AR viability gain despite doxorubicin, primary screen, MRP-1 activator project, H69AR cells, CellTiter-Glo; viability rescue; viability increase, % at 10 µM; hit rate 0.61% among 140,000; AID 799, 2007;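 active = viability gain under doxorubicin at or above a set limit, the compound median plus 3 SD, cut at about 4.7% in these data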;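 also: MRP-1 overexpressing cells given doxorubicin 25 µM after compound pretreatment; 18-22 h compound pretreatment then 72 h with doxorubicin before readout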
Measles CPE: compounds protecting cells from measles virus cytopathic effect, primary screen, measles RdRp inhibitor project, single point, MLSMR library, absorbance. Measles virus-infected cells, CPE protection. protection (pct of control), % at 4 µM. hit rate 1.5% among 140,000. AID 841, 2007; in the data active = protection mostly above about 24%, no sharp cut-off; inactive = mostly below about 26%
sEH inhibitor: soluble epoxide hydrolase inhibitors, primary screen, biochemical, human sEH | Bifunctional epoxide hydrolase 2 (Homo sapiens), P34913 | recombinant human sEH enzymatic activity assay | inhibition, % at 2 µM | hit rate 0.34% among 91,000; in the data active = inhibition above about 80%
Target sequence (P34913 whole entry, looked up): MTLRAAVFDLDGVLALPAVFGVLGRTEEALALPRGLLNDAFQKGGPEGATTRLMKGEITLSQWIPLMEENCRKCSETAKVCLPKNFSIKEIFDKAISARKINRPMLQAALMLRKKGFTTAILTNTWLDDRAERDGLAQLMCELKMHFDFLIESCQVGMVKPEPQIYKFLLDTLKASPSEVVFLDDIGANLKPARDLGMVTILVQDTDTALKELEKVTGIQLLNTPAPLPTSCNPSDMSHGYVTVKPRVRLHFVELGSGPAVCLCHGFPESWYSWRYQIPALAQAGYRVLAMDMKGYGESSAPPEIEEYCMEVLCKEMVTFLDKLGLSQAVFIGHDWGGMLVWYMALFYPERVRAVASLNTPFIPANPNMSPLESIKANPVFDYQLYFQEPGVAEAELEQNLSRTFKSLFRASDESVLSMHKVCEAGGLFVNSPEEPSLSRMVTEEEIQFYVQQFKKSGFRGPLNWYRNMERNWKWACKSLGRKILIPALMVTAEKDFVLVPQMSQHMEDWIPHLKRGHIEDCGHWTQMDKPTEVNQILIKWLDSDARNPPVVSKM
sdo1 growth: growth rescue of sdo1-depleted yeast, primary screen, S. cerevisiae, bone marrow failure model. S. cerevisiae sdo1-depleted JHY4D growth rescue, OD600 30 h; hits give high values; pdr5 snq2 efflux-pump mutant strain. z-score at 10 µM. AID 817, 2007. hit rate 0.21% among 140,000;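 active = z-score above 3 at both the 24 hr and the 30 hr optical density reads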
sEH activator: soluble epoxide hydrolase activators, primary screen, biochemical, human sEH; Bifunctional epoxide hydrolase 2 (Homo sapiens), P34913; activation, % at 2 µM; hit rate 0.04% among 91,000; purified human sEH enzymatic activity, activator screen; in the data active = activation above about 37%
MRP reversal: reversal of MRP1-mediated doxorubicin resistance, primary screen, H69AR cells, doxorubicin co-treatment | differential viability (reversal), % at 10 µM | AID 602, 2007 | H69AR cells + 2 uM doxorubicin, CellTiter-Glo, 72 h | hit rate 0.04% among 85,000;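 active = viability drop by adding the cancer drug above about 55%, with treated viability meeting a 40% cutoff, limit read from the data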;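 also: larger differential means the compound sensitizes cells more to doxorubicin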
Numbers stand for hits; i = inactive; nt = no result shown. A selection: hits, their analogues and other compounds. The true share with any hit is near 2.5%.

SMILES	MRP1 act	Measles CPE	sEH inhibitor	sdo1 growth	sEH activator	MRP reversal
O=C(NCc1nnc(SCc2ccc(F)cc2)n1-c1ccc(F)cc1)C12CC3CC(CC(C3)C1)C2	i	i	nt	i	nt	nt
N#Cc1ccc(N2C(=O)[C@@H]3C(C(=O)c4ccc5ccccc5n4)=NN[C@@H]3C2=O)cc1	9.3	i	nt	i	nt	nt
CCOC(=O)C1=C(C)Nc2ccccc2N=C1NC(=O)Cc1ccc(OC)cc1	i	i	nt	i	nt	nt
CCN(c1ccccc1)c1ncnc2c1cnn2-c1ccccc1	i	49	i	i	i	i
O=C(NC(=S)Nc1ccc(S(=O)(=O)Nc2nccs2)cc1)c1ccc(F)c(F)c1	i	30	nt	i	nt	nt
O=C(Cc1cccs1)Nc1ccc(-c2nnc(-c3ccccc3)o2)cc1	nt	nt	i	nt	i	nt
COc1cc(C2C(C#N)=C(N)Oc3cc(C)n(Cc4ccccn4)c(=O)c32)cc2c1OCO2 (stereo not given)	nt	nt	nt	nt	nt	i
CC(=O)NN1C(=O)/C(=C/c2ccc(C(C)C)cc2)SC1=S	4.7	i	nt	i	nt	nt
O=C(NCCN1C(=O)S/C(=C\c2ccccc2)C1=O)C1CCN(S(=O)(=O)c2cccs2)CC1	i	i	nt	i	nt	nt
CN1/C(=C\C(=O)c2cccc(S(=O)(=O)N3CCCCC3)c2)C(C)(C)c2ccccc21	i	i	nt	i	nt	nt
O=C(Oc1ccccc1C(=O)Nc1ccccc1)c1ccccc1Br	i	i	nt	i	nt	nt
CCCCNS(=O)(=O)c1ccc2nc(-c3cccs3)cc(C(=O)NCC(OC)OC)c2c1	i	i	nt	i	nt	nt
CC(/C=C1\SC(=S)N(NC(=O)c2ccc(C)cc2)C1=O)=C\c1ccccc1	i	i	i	i	i	nt
CCc1ccc(N2CC(C(=O)Nc3nccs3)CC2=O)cc1 (stereo not given)	i	35	i	i	i	i
Cc1noc(NS(=O)(=O)c2ccc(N/C=C\C(=O)c3ccncc3)cc2)c1C	i	i	i	i	i	i
CC(C)(C)n1nnnc1C(c1cccc(C(F)(F)F)c1)N1CCOCC1 (stereo not given)	i	27.4	i	i	i	nt
COC(=O)c1sc(=S)n(-c2ccccc2OC)c1N	i	44.0	i	i	i	nt
CC(C)(C)c1nc(N2CCN(C(=O)c3ccco3)CC2)c2nnn(Cc3ccccc3)c2n1	i	i	i	i	i	i
O=C(NCc1ccccc1)Nc1cccn(Cc2cccc(F)c2)c1=O	i	i	nt	i	nt	nt
O=C(O)CCN1C(=O)CC(N2C(=O)/C(=C/c3ccc(Cl)cc3)SC2=S)C1=O (stereo not given)	8.0	i	nt	i	nt	nt
COC(=O)c1[nH]c2cccc(OC)c2c1NC(=O)CCN1CCN(c2cccc(Cl)c2)CC1	i	i	i	i	114	i
COc1ccc(OC)c(S(=O)(=O)NC(C)(C)C)c1	i	i	i	i	i	i
Cc1ccc(NC(=O)CSc2nnc(-c3cccs3)n2Cc2ccco2)cc1	6.1	i	i	i	i	i
Cc1ccc(-c2nc3sc4c(N)ncnc4c3c3c2CCCC3)cc1	i	24.8	i	i	i	nt
O=C(NN=C1CCCCCCC1)C(=O)NC1CCCCC1	i	i	i	i	i	nt
SMILES	MRP1 act	Measles CPE	sEH inhibitor	sdo1 growth	sEH activator	MRP reversal
Cc1cc(Br)ccc1OCC(=O)NNC(=O)c1cnccn1	i	37.4	nt	i	nt	nt
COC(=O)c1[nH]c2ccccc2c1NC(=O)CN1CCN(c2cccc(Cl)c2)CC1	i	i	i	i	i	i
O=C(NN1C(=O)/C(=C\c2cccnc2)SC1=S)C(c1ccccc1)c1ccccc1	5.5	i	nt	i	nt	nt
CCOc1cc(C(=O)N(C)Cc2cc3ccccc3[nH]c2=O)cc(OCC)c1OCC	i	64	i	i	i	i
Cn1cc(Br)c(C(=O)NNC(=O)c2ccc(Br)cc2)n1	7.6	i	nt	i	nt	nt
Cc1cc(C)cc(OCC(=O)NNC(=O)CN2C(=O)c3ccccc3C2=O)c1	i	i	nt	i	nt	nt
COc1ccc(CNC(=O)c2ccc(=O)oc2)cc1OC	i	i	i	i	i	i
CCCn1c(C)cc(/C=C(\C#N)C(=O)OCC(=O)Nc2ccc(OC)c(Cl)c2)c1C	9.4	i	nt	i	nt	nt
Brc1ccc(-c2nc3ncccn3c2NC2CCCCC2)o1	i	i	i	i	i	58
CCC(=O)NC(=S)Nc1ccc(NC(=O)c2ccco2)c(OC)c1	i	i	nt	i	nt	nt
CCCCCOc1ccc(CSc2ncn[nH]2)cc1	6.3	i	i	i	i	i
COc1ccc(C(=O)Nc2ccc(S(=O)(=O)Nc3nccnc3OC)cc2)cc1	6.2	i	i	i	i	nt
COc1ccccc1S(=O)(=O)Cc1ccc(C(=O)NC(C)c2ccc3c(c2)OCCO3)o1 (stereo not given)	i	nt	i	i	i	i
CCCCc1nc(N2CCOCC2)c(C#N)c2c1CCCC2	i	56	i	i	i	i
C=CCOc1nc(-c2ccncc2)nc2ccccc12	i	30	i	i	i	i
CCOCCCn1cnc2c(c1=O)c1nc3ccccc3nc1n2-c1ccccc1	i	42.6	i	i	i	i
COc1cccc(-n2c(Cc3cc(=O)[nH]c(=O)[nH]3)nnc2SCc2cccnc2)c1	i	44.2	i	i	i	i
N#Cc1c(-c2ccccc2)nc(SCC(=O)Nc2ccccc2F)[nH]c1=O	9.8	i	nt	i	nt	nt
CCOC(=O)c1sc(Nc2nc3c(OC)cccc3s2)cc1C	i	i	nt	i	nt	nt
CCOC(=O)c1[nH]c2ccc(OCC)cc2c1CCCN1C(=O)c2ccccc2C1=O	i	i	nt	i	nt	nt
O=C(c1nc2ncccn2n1)N1CCN(c2ccccc2)CC1	i	43	i	i	i	i
Cc1ccc(-n2nnnc2-c2nc3ccccc3s2)cc1	i	i	nt	i	nt	nt
C/C(=N\O)C(=O)NCCN(C)C	i	i	nt	i	nt	nt
CCCc1nnc(SCc2ccc(OC)cc2)n1N	i	i	i	i	i	i
COC(=O)N/N=C/c1ccc(-c2cccc(Cl)c2)o1	4.8	i	nt	i	nt	nt
SMILES	MRP1 act	Measles CPE	sEH inhibitor	sdo1 growth	sEH activator	MRP reversal
O=C(O)c1ccccc1NS(=O)(=O)c1ccc2c3c(cccc13)C(=O)N2	i	i	nt	i	nt	nt
Cn1nnnc1SCC(=O)Nc1nc(-c2ccccc2)c(-c2ccccc2)o1	i	i	i	i	i	60
Cc1nc2ccc(NC(=O)NCCCO)cc2s1	i	i	i	i	i	i
Cc1ccc(-c2nnn(CC(=O)N(CC3CCCO3)C(C(=O)NC(C)(C)C)c3ccc(F)cc3)n2)o1 (stereo not given)	i	i	i	i	i	i
Cc1ccc(C(=O)C[n+]2cc(Br)cc(Br)c2)cc1[N+](=O)[O-]	i	i	nt	i	nt	nt
O=C1NC(=O)C2(COC(c3ccncc3)OC2)S1 (stereo not given)	i	i	nt	i	nt	nt
COc1cccc(CNC(=O)C2CCC(CNS(=O)(=O)c3cccc4nsnc34)CC2)c1 (stereo not given)	i	i	80.3	i	i	i
COc1ccccc1/C=C(/C(=O)OCC(=O)N(C)Cc1ccccc1)c1ccccc1	i	i	nt	i	nt	nt
